Screening results deposited in PubChem by National Center for Advancing Translational Sciences (NCATS).
TDP1 cell CPT = growth inhibition of DT40 Tdp1-/-;hTDP1 cells with camptothecin (screen for TDP1 inhibitors) | actives 12% (n = 420,000) | chicken DT40 Tdp1-/-;hTDP1 cells + 20 nM CPT, ATP luminescence, 48 h | Potency, µM (doses to about 46.2 µM), inactives show top-dose activity change, negative = growth inhibition, hits mostly inhibitors; further: on the % scale 0 is the no-effect control and ±100 the full control effect; nearly all actives have a fitted effect of over 55% in size
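Chicken DT40 Tdp1-/- cells complemented with human TDP1, 400 cells/well, exposed to compounds plus 20 nM camptothecin for at least 48 h at 37 C; viability read as ATP content by CellTiter-Glo luminescence.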
HT1080NT lethal = kills 2HG-producing HT-1080-NT fibrosarcoma cells; Potency, µM (titrated, usually from 46.1 µM), for the others: top-dose activity, negative = less viability, most hits filed as cytotoxic; HT-1080-NT fibrosarcoma viability, CellTiter-Glo ATP luminescence, 48 h; actives 1.6% (n = 360,000); AID 686970;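 further: NT is the 2HG producing partner of a matched IDH1 knockdown line; 0% = DMSO-treated cells and -100% = media-only wells without cells; nearly all actives have a fitted effect of over 55% in size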
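Read-out is CellTiter-Glo luminescence after 10 minutes at room temperature, following 48 hours' compound treatment of HT-1080-NT cells (750 cells/well, RPMI, 5% FBS, 37 degrees C).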
HT1080 IDH1KD tx = kills HT-1080 cells with IDH1 knockdown; Potency, µM (highest dose often 46.1 µM), without a hit: at the top dose activity, negative = toxicity, usual class: cytotoxic; HT-1080 IDH1 knockdown viability, ATP luminescence, 48 h; actives 2% (n = 360,000); AID 686971;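 further: 0% = DMSO wells and -100% = cell-free medium wells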
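CellTiter-Glo luminescence after 48 h compound exposure at 37 degrees C of IDH1-knockdown HT-1080 cells in 5% FBS RPMI. %Activity scaled between DMSO wells and cell-free media wells, with curves fitted and assigned curve classes.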
HepG2 tox = counter-screen for TGF-b inhibitors: cytotoxicity in HepG2 cells; actives 0.76% (n = 410,000); HepG2 CAGA-GFP viability, ATP luminescence, 18 h; Potency, µM (highest dose often 46.1 µM), for the others: top-dose activity change, negative = cytotoxicity, usual class: cytotoxic
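CellTiter-Glo luminescence gave cytotoxicity after 18 hours at 37 degrees C. The cells were HepG2 CAGA-GFP in 1% FBS DMEM, stimulated with 500 pg/mL TGF-beta after compound addition. %Activity was normalised to no-cell wells (complete cell-killing) and DMSO (no toxicity), and curves were fitted and classified.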
TGFb inhibitor = inhibitors of TGF-b signaling | HepG2 CAGA-GFP TGF-b/SMAD3 reporter, GFP fluorescence, 18 h; TGF-beta stimulated, 500 pg/mL final | Potency, µM (highest dose often 46.1 µM), for the others: at the highest dose activity, negative = inhibition, usual class: inhibitors | actives 1.2% (n = 410,000); further: on the % scale 0 is the no-effect control and ±100 the full control effect; nearly all actives have a fitted effect of over 65% in size
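TGF-beta reporter screen: HEPG2 CAGA-GFP, 1% FBS, 500 pg/mL TGF-beta final, 18 h; per-cell GFP summed per well; curves fitted and categorized by class.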
TDP1 cell noCPT = qHTS for Inhibitors of human tyrosyl-DNA phosphodiesterase 1 (TDP1): qHTS in cells in absence of CPT | actives 15% (n = 420,000) | AID 686978, 2013 | DT40 Tdp1-/- hTDP1 cells, no CPT, ATP luminescence, 48 h | Potency, µM (series often up to 46.2 µM), inactives show at the top dose activity change, negative = growth inhibition, actives largely listed as inhibitors; further: on the % scale 0 is the no-effect control and ±100 the full control effect; nearly all actives have a fitted effect of over 55% in size
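Luminescent ATP content (CellTiter-Glo) served as the growth readout. Knockout chicken DT40 cells expressing human TDP1 were exposed to compounds without camptothecin for a minimum 48 hr at 37 °C.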
* marks the source's active call; other numbers are inactive results; u = inconclusive; x = no result shown; [ ] = dose if it differs, or a comment. The list is not random: actives were taken first. Their share in the collection is about 17%. The call rests on the fitted dose curve; in most records, active means well fitted curve in the direction sought with a large enough effect; inconclusive means small, poorly fitted or top-dose-only effect, or another doubt; inactive means no such curve, though single readings can be large; an effect the other way counts as inactive or inconclusive. Potency means the concentration at half of the fitted maximal effect.

SMILES | TDP1 cell CPT | HT1080NT lethal | HT1080 IDH1KD tx | HepG2 tox | TGFb inhibitor | TDP1 cell noCPT
C1=C(CCNC2=NCCCCC2)CCCC1 | -23% | -1% | -3% | -12% | -16% | -29%
CS(=O)(=O)c1ccc(Cl)c(NC(=O)CCl)c1 | 5.8µM* | u | u | -10% | 20% | 10µM*
CC(=O)Nc1cc[n+](C(C)C(=O)c2ccc(Cl)cc2)cc1 (stereo unspecified) | 16µM* | 1% | -13% | -18% | -2% | 16µM*
Cc1cc(S(=O)(=O)NCc2cccnc2)ccc1F | u | 0% | 13% | -13% | -2% | -26%
CC(C)(C)S(=O)(=O)N1C[C@H]2CC/C=C\C/C=C\2[C@@H]1CCO | 21µM* | 7% | 1% | 3% | 3% | 13µM*
CC(=O)c1ccc(-c2cnc3c(NC=O)cc(-c4ccc(C(=O)NC5CC5)cc4)cn23)cc1 | 5.8µM* | 15µM* | 7.3µM* | 5% | u | 5.2µM*
Cc1noc(C)c1S(=O)(=O)N1CCCN(C(=O)/C=C/c2ccccc2F)CC1 | -14% | 6% | 0% | -5% | 0% | u
CC(=O)Nc1ccc(Nc2ncnc3c2c(-c2ccccc2)cn3-c2ccccc2)cc1 | 16µM* | x | x | -30% | -18% | 18µM*
Cc1cc2oc3ccc(NCCCN4CCOCC4)cc3c(=O)c2cc1C | 10µM* | 18% | 18% | -1% | 3% | 13µM*
COc1ccc(CCN(C)c2ncnc3sccc23)cc1OC | u | -16% | -7% | -11% | -17% | -61%
CCCc1nn(C)c2c(=O)[nH]c(-c3cc(S(=O)(=O)Nc4ccc(NC(C)=O)cc4)ccc3OCC)nc12 | 10µM* | -7% | -8% | -30% | -12% | u
COc1ccccc1NS(=O)(=O)c1cccc(NC(=O)CCNC(=O)c2ccccc2OC)c1 | u | -4% | -2% | -43% | -17% | -89%
CN(/N=C/c1cccnc1)c1cnn(-c2ccc(F)c(Cl)c2)c(=O)c1Cl | -26% | 8% | 15% | 3% | 1% | -9%
Brc1ccc2c(ccc[n+]2CCc2ccccc2)c1 | u | x | x | -10% | -5% | u
CCN(C[C@H]1N[C@@](Cc2ccccc2)(C(=O)OC)[C@H]2C(=O)N(C)C(=O)[C@@H]12)S(=O)(=O)c1ccc(C(F)(F)F)cc1 | 23µM* | -14% | -27% | -11% | -14% | 18µM*
COCCNC(=O)CC(=O)N/N=C/c1ccc(C(=O)OC)cc1 | 17% | u | 12% | 22% | 0% | -5%
CSCCC(N=C1NS(=O)(=O)c2ccccc21)C(=O)NCCc1ccccc1 (stereo unspecified) | 4% | 5% | 2% | 4% | -18% | 2%
CCCS(=O)(=O)NCc1c(C)ncc2c1CCN(C(=O)/C=C/c1cccc(Cl)c1)C2 | 5%[9.04 µM] | x | x | x | x | -20%
O=C(C1=C[C@@H](C2CCCCC2)C[C@@H](OCc2ccc(CO)cc2)O1)N1CCN(Cc2ccccc2)CC1 | 21µM* | u | u | -13% | u | 16µM*
Cc1nc(-c2ccc(C)c(N3CCN(C(=O)Nc4cccc(Cl)c4C)CC3)c2)no1 | u | x | x | -7% | -10% | 16µM*
O=C(CCN1C(=O)C2CCCCC2C1=O)N1CCN(S(=O)(=O)c2c(F)cccc2F)CC1 (stereo unspecified) | -8% | 21% | 17% | 0% | 7% | -2%
COc1cc(/C=N/Nc2nc3ccccc3[nH]2)cc(OC)c1O | 4.1µM* | -30% | u | -30% | u | 3.7µM*
Cc1ccc(S(=O)(=O)N2CC3(O)CN(C(=O)OC(C)C)N(C(=O)OC(C)C)CC3(OC(=O)Nc3cccs3)C2)cc1 (stereo unspecified) | u | -14% | -2% | -38% | 13µM* | 18µM*
COc1cc(C#Cc2c(-c3cncn3C)n(C)c3ccc(-c4ccc(OC)nc4)cc23)cc(OC)c1 | 16µM* | -22% | -7% | -30% | u | u
COc1ccc(Cl)cc1C(=O)Nc1cccc(-c2ccc3nncn3n2)c1 | u | 4% | 13% | 11% | 4% | -19%
SMILES | TDP1 cell CPT | HT1080NT lethal | HT1080 IDH1KD tx | HepG2 tox | TGFb inhibitor | TDP1 cell noCPT
O=C(O)C1CC(=O)N(c2ccc3c(c2)OCCO3)C1 (stereo unspecified) | 13µM* | 14% | 14% | -42% | 0% | 13µM*
Cc1ccc(C2=NS(=O)(=O)N(C)C(C(=O)Nc3cc(C)n(CC(=O)N4CCC(C)CC4)n3)=C2)cc1 | u | 4% | -6% | -24% | u | 21µM*
CCOc1ccc(NC(=O)c2cc(S(=O)(=O)N3CCCCC3)c[nH]2)cc1 | 0% | -14% | -8% | -7% | u | -19%
COc1ccccc1NC(=O)NNC(=O)C(C)Oc1ccc2ccccc2c1 (stereo unspecified) | -13% | 16% | 1% | 0% | -21% | 14%
CCCCCn1c(C(Cc2ccccc2)NC(=O)COC)nc2ccccc21 (stereo unspecified) | 18µM* | 7% | -10% | -35% | 3% | 26µM*
CC1CCC(C(C)C)C(=O)/C1=C/c1ccc(N)cc1 (stereo unspecified) | 15µM* | -5% | u | -17% | -19% | 13µM*
COc1ccc(NC(=O)C(c2ccc(C#N)cc2)n2c(=O)c(-c3cc4ccccc4[nH]3)nc3ccccc32)cc1 (stereo unspecified) | 21µM* | -29% | u | x | x | 15µM*
C#C[C@]1(OC(C)=O)CCC2C3CCC4=CC(=O)CCC4C3CC[C@]21C (stereo partly specified) | 0.21µM* | x | x | x | x | 16µM*
Cc1cc2ccccn2c1C(=O)c1cccc([N+](=O)[O-])c1 | u | -16% | u | 2% | -3% | u
NC(=O)C1(c2ccccc2)OC1c1ccccc1 (stereo unspecified) | -17% | 0% | -6% | -11% | -1% | -20%
O=C1c2ccccc2/C(=C\c2ccc3[nH]ccc3c2)N1c1ccccc1 | u | 1% | -12% | -3% | -6% | u
Oc1ccccc1Nc1nc(-c2ccccc2O)nc2ccccc12 | -2% | -13% | -17% | -8% | 0% | -30%
CCC(CC)C(=O)N(C)c1c(C)nc2c(OCc3ccccc3C)cccn12 | 6.5µM* | -13% | u | -48% | -24% | 7.3µM*
COc1cc(NS(=O)(=O)c2ccc(NC(=O)c3ccc(C(C)=O)cc3)cc2)nc(OC)n1 | -22% | x | x | -13% | -26% | -17%
COc1cc(CNc2ccc(S(N)(=O)=O)cc2)ccc1OCc1ccccc1F | 18µM* | -2% | -10% | -19% | -17% | u
Cc1ccc(C(NC(=O)NC(C)c2ccccc2)C(Cl)(Cl)Cl)cc1F (stereo unspecified) | 18µM* | -27% | u | -46% | u | -85%
